Screening data (PubChem)
Compounds with a hit are over-represented: about 0.52% of the library has one in this group of screens.
USP2a inh: qHTS Assay for Inhibitors of Ubiquitin-specific Protease USP2a Using CHOP2 as the Reporter; USP2 core, Ub-CHOP2 coupled fluorogenic reporter, 485/531; 330,000 compounds, 0.01% hits; Ubiquitin carboxyl-terminal hydrolase 2 (Homo sapiens), O75604; Potency, µM (series often up to 38.3 µM), for the others: at the highest dose activity change, negative = inhibition, usual class: inhibitors;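 note: plate controls were DMSO wells for no effect and full inhibition by NEM control for full effect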
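USP2 core (10nM final) preincubated 30min RT with compound in 20mM Tris-HCl pH 8.0, 2mM CaCl2, 2mM beta-mercaptoethanol, 0.05% CHAPS; 25nM Ub-CHOP2 plus 25nM reporter substrate added, fluorescence (Ex485/Em531) read after 60min.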
uPA generation: qHTS for Inhibitors of Cell Surface uPA Generation; AID 540303, 2011; cell surface uPA generation assay, qHTS; Potency, µM (doses to about 38.3 µM), without a hit: at the highest dose activity change, negative = inhibition, hits mostly inhibitors; 330,000 compounds, 0.31% hits; active = well fitted inhibition curve with a large enough effect; inconclusive = small, poorly fitted or top-dose-only effect; inactive = no such curve, though single readings can be large or run the other way; tested in mouse RAW 264.7 cells; note: nearly all actives have a fitted effect of over 55% in size
Chronic BCR inh: qHTS Assay to Find Inhibitors of Chronic Active B-Cell Receptor Signaling. 340,000 compounds, 0.05% hits. Potency, µM (titrated, usually from 46.1 µM), without a hit: top-dose activity change, negative = inhibition, usual class: inhibitors. ABC-DLBCL IkBa-CBG/CBR reporter, luminescence ratio, 4 h; active = well fitted inhibition curve with a large enough effect in the signal ratio, with a control signal flat, not every such curve was filed as active; inconclusive = small, poorly fitted or top-dose-only effect, or effect the other way, or a change in a side signal; the % refers to the signal ratio;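 note: plate controls were basal doxycycline-induced cells for no effect and cells given 10 µM MG132 for full effect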
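TMD8 human ABC-DLBCL cells with doxycycline-inducible IκBα–green luciferase fusion and unfused red luciferase, in 0.5% FBS medium; compounds up to 46 uM, 4 h at 37C. Green/red luminescence ratio, filter-overlap corrected, fitted to concentration-response curves.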
Eya2 phos inh: qHTS Assay for Inhibitors of the Phosphatase Activity of Eya2. recombinant Eya2, OMFP fluorescence dephosphorylation (OMFP is methylfluorescein phosphate). Potency, µM (highest dose often 76.9 µM), for inactives: at the top dose activity, negative = inhibition, most hits filed as inhibitors. 330,000 compounds, 0.006% hits. AID 488837, 2010
Target sequence (O00167 whole entry, looked up): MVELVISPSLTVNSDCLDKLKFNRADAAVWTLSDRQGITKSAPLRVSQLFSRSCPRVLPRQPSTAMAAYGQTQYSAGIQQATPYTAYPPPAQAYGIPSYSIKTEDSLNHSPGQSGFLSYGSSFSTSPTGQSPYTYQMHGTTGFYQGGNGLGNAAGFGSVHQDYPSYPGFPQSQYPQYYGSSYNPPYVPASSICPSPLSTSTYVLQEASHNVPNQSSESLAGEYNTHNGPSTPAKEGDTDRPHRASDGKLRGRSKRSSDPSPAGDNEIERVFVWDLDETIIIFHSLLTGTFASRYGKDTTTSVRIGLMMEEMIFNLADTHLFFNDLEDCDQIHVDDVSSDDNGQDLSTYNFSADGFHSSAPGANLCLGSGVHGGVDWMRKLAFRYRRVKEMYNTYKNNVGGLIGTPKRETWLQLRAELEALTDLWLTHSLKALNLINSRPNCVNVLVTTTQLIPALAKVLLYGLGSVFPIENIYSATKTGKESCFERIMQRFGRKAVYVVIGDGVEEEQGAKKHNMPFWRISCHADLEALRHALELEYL
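Eya2 (0.2 uM) preincubated 10 min at ambient with compound, then OMFP substrate added at 50 uM; 10 min reaction in 50 mM HEPES pH 7.5, 50 mM NaCl, 5 uM MgCl2, 0.05% BSA, 1 mM DTT. Fluorescence read at Ex 485/Em 525 nm.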
KAT2A inh: qHTS Assay for Inhibitors of GCN5L2. GCN5L2 HAT assay, ThioGlo1 CoA-SH fluorescence. Potency, µM (highest dose often 58.9 µM), inactives show at the top dose activity change, negative = inhibition, usual class: inhibitors. 390,000 compounds, 0.21% hits. AID 504327, 2011
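qHTS, 1536-well. 20nM enzyme, pH 7.5 HEPES/EDTA/Tween-20 buffer; 15 min compound preinc., RT. Start: 75uM H3(1-25), 70uM AcCoA, 50uM ThioGlo1. Read Ex340/Em540 at t=0 (autofluorescence flag) and t=20 min.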
RGS4 inhibitor: Inhibitors of Regulator of G Protein Signaling (RGS) 4: qHTS; Regulator of G-protein signaling 4 (Homo sapiens), P49798; Transcreener GDP fluorescence polarization, RGS4-accelerated GTP hydrolysis; Potency, µM (series often up to 114 µM), for inactives: at the top dose activity change, negative = inhibition, hits mostly inhibitors; 390,000 compounds, 0.039% hits; AID 504845, 2011; note: nearly all actives have a fitted effect of over 75% in size
Target sequence (P49798 whole entry, looked up): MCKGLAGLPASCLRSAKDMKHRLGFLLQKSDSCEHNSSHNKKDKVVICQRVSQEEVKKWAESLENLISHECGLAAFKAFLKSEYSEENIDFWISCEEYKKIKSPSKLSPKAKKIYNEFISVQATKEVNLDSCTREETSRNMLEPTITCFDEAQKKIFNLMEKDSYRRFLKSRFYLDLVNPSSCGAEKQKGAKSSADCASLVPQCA
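MLSMR compounds (23 nl, pin-transferred) preincubated 10 min at room temperature with a 500nM (2x) first reagent, then RGS4 at 900nM (2x) plus Transcreener GDP mix added; fluorescence polarization (620/688 nm) read before and after 90 min at 30 °C.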
Numbers without * were called inactive; ? = inconclusive; . = no result shown; ! = a repeat was not active; [ ] = another dose, or the depositor's remark. Unless noted, calls come from the whole dose curve; as a rule, active = well fitted curve in the direction sought with a large enough effect; inconclusive = small, poorly fitted or top-dose-only effect, or another doubt; inactive = no such curve, though single readings can be large; an effect the other way counts as inactive or inconclusive. Unless noted, % is set by controls: 0 for no effect and ±100 for the full control effect; potency is the fitted concentration of half-maximal effect.

SMILES	USP2a inh	uPA generation	Chronic BCR inh	Eya2 phos inh	KAT2A inh	RGS4 inhibitor
CCCOc1ncnc2c1[nH]c1ccc(OC)cc12	1.9%	4.47µM*	9.5%	-5.0%	-1.1%	14.2%
COc1ccccc1/C=C/C(=O)OCC(=O)Nc1ccc2c(c1)OCCO2	0.1%	-0.6%	3.6%	16.9%	?	3.8%
COc1ccc(C)cc1NC(=O)CNC(c1ccccc1)c1ccc(C)cc1 (centres undefined)	2.5%	1.78µM*	?	-12.9%	-26.5%	21.2%
Cn1cc(/C=N/NC(N)=S)c2ccccc21	-3.3%	0.9%	?	-2.4%	-16.2%	-51.5%
Cc1nn2c(=O)cc(COc3ccc(/C=C(\C#N)C(=O)Nc4ccc(F)cc4)cc3)nc2s1	.	.	.	.	-2.3%	-37.7%
CCCCCCCCCCCCCCCC(=O)OC(CC(=O)O)C[N+](C)(C)C (centres undefined)	-14.8%	?	?	-12.7%	-4.3%	18.9µM*!
O=C1OC(c2ccccc2)=N/C1=C\C=C\c1ccco1	1.6%	-2.5%	?	12.9%	25.1µM*	3.6%
CN1/C(=C/c2cccc[n+]2CCO)Sc2ccccc21	1.2%	1.4%	-0.5%	0.1%	-22.3%	-19.6%
CC(CNC(=O)Cc1ccc(NC(=O)N2CCSc3ncccc32)cc1)c1ccccc1 (centres undefined)	.	.	.	.	0.1%	7.9%
O=C1NC(=O)/C(=C/c2ccc3c(c2)OC(F)(F)O3)S1	.	.	.	15.0%	-14.7%	?
CC(C)CC(=O)/C(=C\c1ccc(Cl)cc1Cl)n1cncn1	1.3%	7.08µM*	?	-1.4%	3.3%	?
Cc1cc(C)c2oc(C(=O)Nc3c(C)n(C)n(-c4ccccc4)c3=O)cc(=O)c2c1	.	.	.	.	2.2%	14.4%
Cc1ccnc(NC(=O)c2ccc(Cl)c(NC(=O)c3ccccc3C)c2)c1	-0.8%	-2.2%	-4.9%	3.9%	3.0%	-18.6%
Cc1cc(NS(=O)(=O)c2ccc(NC(=O)CSc3nc4sc(C)c(C)c4c(=O)[nH]3)cc2)no1	-1.0%	-9.1%	9.1%	-16.1%	14.1µM*	5.1%[56.9 µM]
C=C1c2cccc(O)c2C(O)=C2C(=O)[C@@]3(O)C(O)=C(C(N)=O)C(=O)[C@@H](N(C)C)[C@@H]3[C@@H](O)[C@H]12	.	.	.	.	3.55µM*	.
COc1ccc(C(=O)Nc2cccc(C(=O)OCc3cc(=O)n4nc(C5CC5)sc4n3)c2)cc1	.	.	.	.	29.2%	-25.0%
Cc1cc(C(=O)N/N=C/c2ccc([N+](=O)[O-])cc2)c2ccccc2n1	-0.5%	2.82µM*	?	-0.5%	-1.1%	13.4%
Cc1ccc2cc(C#N)c(NCCNC(=S)NCCCN(C)C)nc2c1C	2.4%	10µM*	1.4%	-2.5%	-17.8%	17.6%
CC(C)NC(=O)COc1ncnc2sccc12	3.6%	3.9%	0.5%	9.1%	31.6µM*	15.4%
Cc1cc(C)c2nc(NCCCNC(=S)NCCCN(C)C)c(C#N)cc2c1	2.0%	?	-26.0%	-1.7%	-7.8%	11.4%
O=[N+]([O-])c1cccc(C=Nc2cccc3ccccc23)c1O	-5.7%	-1.9%	-4.0%	-2.1%	35.5µM*	-45.7%
CCOc1ccc(S(=O)(=O)N2CCOCC2)cc1NC(=O)CSCc1ccc(C)cc1	-0.4%	2.51µM*	-0.6%	-2.6%	-6.7%	13.7%
COc1cc(OC)c2c(-c3ccccc3)cc(=O)oc2c1C(CCN1CCOCC1)c1ccc(N(C)C)cc1 (centres undefined)	-8.2%	?	-13.4%	-15.3%	-11.1%	-19.9%
Cc1ccc2c(CC(=O)Nc3cccc(Cl)c3C)coc2c1	.	.	.	.	-1.8%	0.6%
COc1cc(C(=O)NC(=S)NNC(=O)c2cnccn2)cc(OC)c1OC	7.7%	10µM*	-0.2%	3.3%	-2.1%	-22.5%
SMILES	USP2a inh	uPA generation	Chronic BCR inh	Eya2 phos inh	KAT2A inh	RGS4 inhibitor
O=C1CCCC2=C1C(c1ccc(Br)cc1)c1c([nH]c(=S)[nH]c1=O)N2 (centres undefined)	0.2%	-1.9%	?	7.2%	?	?
CCCS(=O)(=O)c1c(S(=O)(=O)CCC)c2c(C)cccn2c1C(=O)N/N=C/c1cc(O)cc(O)c1	-3.9%	11.2µM*	?	-0.5%	-9.0%	13.4%
COc1cc2sc3cc(NCc4ccc(C)o4)ccc3c(=O)c2cc1OC	-16.4%	12.6µM*	-2.2%	22.0%	-18.8%	-43.4%
COc1ccc(C(=O)O/N=C(\N)c2ccccc2)c(OC)c1	1.9%	3.98µM*	?	2.2%	-0.5%	-1.5%
COc1ccc(-n2nc([N+](=O)[O-])c(=NCCCN3CCCC3=O)n2O)cc1	-1.7%	11.2µM*	?	3.1%	-3.4%	32.7%
Cc1ccn2cc(-c3ccc(Br)cc3)nc2c1	-0.3%	2.82µM*	?	2.3%	4.8%	-9.3%
CCC(C)(C)c1ccc(OCCCC[n+]2ccccc2)c(C(C)(C)CC)c1	0.9%	11.2µM*	?	-15.3%	-6.7%	-21.0%
Cc1ccc(C2C3=C(CCCC3=O)Nc3[nH]c(=S)[nH]c(=O)c32)cc1 (centres undefined)	-1.5%	.	1.2%	-5.4%	22.4µM*	?
O=c1c2ccccc2sc2ccccc12	.	-1.2%	.	.	.	6.7%
CCCCCCCCCCCCCCCC(=O)OCC(COC(=O)CCCCCCCCCCCCCCC)OC(=O)CCCCCCCCCCCCCCC	.	.	.	.	-0.8%	.
Cc1noc(C)c1COc1ccc(C(=O)NNC(=O)c2ccccc2F)cc1	0.7%	2.82µM*	?	13.2%	1.7%	7.8%
Cc1ccc(S(=O)(=O)N(CC(=O)Nc2cccnc2)c2cccc(Br)c2)cc1	2.7%	?	7.6%	-2.4%	-16.0%	-13.6%
O=C(Oc1c(Cl)cc(Cl)c2cccnc12)c1cccs1	4.4%	-15.4%	23.1µM*	-19.2%	-5.8%	-18.3%
COc1ccc(OCc2nc3ccccc3n2C(C)c2ccccc2)cc1 (centres undefined)	.	.	.	.	-16.1%	-10.5%
O=S(=O)(Nc1cc(Sc2ncn[nH]2)c(O)c2ccccc12)c1ccccc1	3.8%	-12.8%	?	-0.3%	22.4µM*	?
CC1C/C(=C/c2ccncc2)C(=O)/C(=C/c2ccncc2)C1 (centres undefined)	-2.4%	3.55µM*	?	-8.4%	-10.9%	?
Cc1cccc(N2CCN(C(=O)c3ccc4c(Cl)c5c(nc4c3)CCCC5)CC2)c1C	.	.	.	.	-8.9%	5.2%
